Source: PubChem BioAssay (National Center for Advancing Translational Sciences (NCATS))
RE007 growth inh – less growth of the S. pombe RE007 Vpr strain; S. pombe RE007 Vpr strain, BacTiter-Glo ATP luminescence, 24 h; Potency, µM (titrated, usually from 92.2 µM), inactives show at the top dose activity change, negative = less growth, actives largely listed as inhibitors; 360,000 tested, 0.21% active; AID 651644; active means well fitted falling curve with a large enough effect; inconclusive means small, poorly fitted or top-dose-only effect; inactive means no such curve, though single readings can be large or run the other way; further: nearly all actives have a fitted effect of over 50% in size
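Fission yeast RE007 carrying one integrated HIV-1 vpr copy, seeded at OD 0.01 in PMG+AL medium with 23 nL pinned compound. Grown 24 h at 30 degrees; viability read by BacTiter-Glo luminescence after 5 min.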
Sm TGR block – inhibitors of Schistosoma mansoni thioredoxin glutathione reductase; Q962Y6; AID 485364; 360,000 tested, 3% active; purified TGR, DTNB reduction, TNB absorbance 405 nm; Potency, µM (top dose mostly 114 µM), without a hit: at the top dose activity change, negative = inhibition, actives largely listed as inhibitors; further: nearly all actives have a fitted effect of over 60% in size
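TGR 20 nM + NADPH 100 uM (dispensed conc.), cpd preinc 15 min RT; start with NADPH (500 uM addition) then DTNB (15 mM addition). Kinetic TNB absorbance, 405 nm filter. Four-parameter Hill fit across titration.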
AmpC inh no detg – inhibitors of E. coli AmpC beta-lactamase without detergent; 330,000 tested, 0.52% active; P00811; AID 485341; AmpC nitrocefin hydrolysis, absorbance 480 nm, 0.0001% Triton; Potency, µM (series often up to 57.1 µM), inactives show top-dose activity change, negative = inhibition, actives largely listed as inhibitors;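 further: plate controls were no compound for no effect and no enzyme for full effect; nearly all actives have a fitted effect of over 20% in size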
Target sequence (P00811 whole entry, looked up): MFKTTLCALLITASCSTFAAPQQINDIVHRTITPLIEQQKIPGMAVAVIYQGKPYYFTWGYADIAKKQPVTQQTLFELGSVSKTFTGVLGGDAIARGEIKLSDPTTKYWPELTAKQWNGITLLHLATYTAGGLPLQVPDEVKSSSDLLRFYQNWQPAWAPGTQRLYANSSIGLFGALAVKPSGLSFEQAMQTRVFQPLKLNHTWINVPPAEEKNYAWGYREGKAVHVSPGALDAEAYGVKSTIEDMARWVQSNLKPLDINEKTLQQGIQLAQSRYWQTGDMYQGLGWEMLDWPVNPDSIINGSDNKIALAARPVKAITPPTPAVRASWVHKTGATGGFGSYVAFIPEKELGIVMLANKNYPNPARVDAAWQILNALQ
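20 mM phosphate pH 7.0 + 0.01% (detergent screen) or 0.0001% Triton X-100; 5.3 nM AmpC reagent; cpd preinc 15 min RT; nitrocefin (800 uM stock) to start; A480 q20 s × 4 min; Activity was normalised to no-enzyme and no-compound control wells.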
AMA1-RON2 inh – disrupts binding of P. falciparum AMA1 to RON2; AlphaScreen AMA1-biotinylated RON2 peptide binding; Potency, µM (titrated, usually from 58.2 µM), inactives show at the highest dose activity change, negative = inhibition, actives largely listed as inhibitors; 360,000 tested, 0.2% active;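 further: 0% = vehicle wells and -100% = peptide control; nearly all actives have a fitted effect of over 45% in size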
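AMA1 (3D7) with his tag at 25 nM final met compounds first, then biotinylated RON2 peptide at 25 nM; detection used donor plus acceptor beads, 10 µg/mL apiece, read by AlphaScreen after 30 min at room temperature.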
AmpC inh detg – AmpC beta-lactamase inhibition with detergent present; 370,000 tested, 0.041% active; AmpC hydrolysis of nitrocefin, absorbance 480 nm, 0.01% Triton; Potency, µM (doses to about 114 µM), for the others: top-dose activity change, negative = inhibition, hits mostly inhibitors;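 further: 0% = no-compound wells and -100% = no-enzyme wells; nearly all actives have a fitted effect of over 25% in size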
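20 mM phosphate pH 7.0 + 0.01% (detergent screen) or 0.0001% Triton X-100; 5.3 nM AmpC reagent; cpd preinc 15 min RT; nitrocefin (800 uM stock) to start; A480 q20 s × 4 min; Activity was normalised to no-enzyme and no-compound control wells.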
Active calls of the source: *; ? = inconclusive; nt = no result shown. Most compounds without a hit are left out; they make up all but 3.2% or so of the library. Unless noted, the call rests on the fitted dose curve; in most records, active means well fitted curve in the direction sought with a large enough effect; inconclusive means small, poorly fitted or top-dose-only effect, or another doubt; inactive means no such curve, though single readings can be large; an effect the other way counts as inactive or inconclusive. Unless noted, on the % scale 0 is the no-effect control and ±100 the full control effect; potency means the concentration at half of the fitted maximal effect.

SMILES | RE007 growth inh | Sm TGR block | AmpC inh no detg | AMA1-RON2 inh | AmpC inh detg
CCC(C)(NC(=O)c1ccc(=O)[nH]c1)C(=O)NC1CCCC1 (stereo not given) | -4% | 5% | 2.8µM* | 3% | ?
Cc1ccc(OCC(=O)N/N=C/C=C/c2ccco2)cc1C | -10% | 50µM* | -14% | 24% | ?
Cc1ccc(N2C(=O)NC(=O)/C(=C/c3ccoc3)C2=O)cc1 | 4% | ? | -30% | -15% | 1%
O=C(OCn1ncc(Br)c(Br)c1=O)c1ccc(F)cc1 | ? | 2µM* | -49% | -9% | -14%
COCCn1c(C)cc(O)c(C(c2ccc(OC)cc2)N2CCCCC2)c1=O (stereo not given) | nt | ? | nt | nt | -7%
CCOc1ccc(NC(=O)c2nn(C)c3c2COc2ccccc2-3)cc1 | nt | 7.9µM* | nt | nt | 19%
Cc1ccc(-n2c(/C=C/c3c(C)n(C)c4ccccc34)nc3ccccc3c2=O)cc1 | nt | 5% | nt | nt | 13%
CCc1ccc(NC(=O)CCS(=O)(=O)c2ccc3c(c2)n(C)c(=O)c(=O)n3C)cc1 | nt | -7% | nt | nt | 17%
CC(=O)c1ccc(NC(=O)c2cc(CC(C)C)on2)cc1 | -4% | 4% | 50µM* | 16% | ?
O=C(O)C(c1ccccc1)N1C(=O)/C(=C\c2ccc(-c3ccccc3Cl)o2)SC1=S (stereo not given) | -10% | 14µM* | -42% | 25% | ?
O=C(CSc1nc(=O)n(Cc2ccncc2)c2c1CCC2)Nc1cccc(F)c1 | nt | ? | nt | nt | 1%
CCCCOC(=O)c1ccc(NC(=O)c2cc3c(=O)n4cccc(C)c4nc3s2)cc1 | nt | -1% | nt | nt | 14%
O=C(CCSc1ccc(Cl)cc1)c1cccs1 | ? | 2.2µM* | -14% | 17% | 0%
O=C(CN1C(=O)/C(=C\c2ccco2)SC1=S)Nc1ccc(O)cc1C(=O)O | 4% | 25µM* | -25% | -1% | 0%
COc1nc(Oc2ccc(C(=O)OCC(N)=O)cc2)nc(N(C)C)n1 | -11% | 0% | -1% | 9% | 2%
COC(=O)C1=C(c2ccc(C(C)=O)cc2)C[C@@H]2CC[C@H]1N2C(=O)NC(C)C | -1% | 35µM* | -4% | -4% | 7%
O=C(Cn1c(=O)oc2cc(S(=O)(=O)NCc3ccccc3)ccc21)NCc1ccccc1Cl | nt | -3% | nt | nt | -7%
N#Cc1ccc(C=NN2CCCCCC2)cc1 | -10% | nt | nt | 28µM* | nt
CCc1ccc2oc(C(=O)Nc3cc(Cl)ccc3OC)cc(=O)c2c1 | nt | 1% | nt | nt | 2%
COC(=O)C1=C(c2c(C)noc2C)C[C@@H]2CC[C@H]1N2C(=O)NC1CC1 | -1% | -4% | -7% | -3% | 5%
CCn1c(SCC(=O)N/N=C/C=C/c2ccco2)nnc1-c1ccccc1 | -5% | 35µM* | -12% | -1% | -10%
O=C1CC(N2CCC(n3c(=O)[nH]c4ccccc43)CC2)C(=O)N1Cc1ccccc1 (stereo not given) | -23% | -32% | 43% | 38% | 4%
Cc1ccc(C(=O)N/C(=C\c2ccc(-c3ccccc3[N+](=O)[O-])o2)C(=O)NCCN(C)C)cc1 | 7% | 1.4µM* | 108% | 36% | 4%
O=C(O)CN1CCN(Cc2ccc(F)cc2Cl)C1=O | 2% | 8.9µM* | -11% | 5% | -3%
Cn1c(SCC(=O)N/N=C/C=C/c2ccco2)nc2ccccc21 | -24% | 22µM* | -54% | 33% | -5%
SMILES | RE007 growth inh | Sm TGR block | AmpC inh no detg | AMA1-RON2 inh | AmpC inh detg
O=C(c1cc(-c2cccc(Cl)c2)on1)N1CCCCCC1 | -25% | 3% | 19% | -10% | ?
O=C(c1cccs1)n1nc(-c2ccco2)nc1SCc1ccccc1 | -7% | -12% | -23% | -3% | 4%
O=C(CSc1nc2c(cnn2-c2ccc(F)cc2)c(=O)[nH]1)Nc1ccc(Br)cc1 | nt | 0% | nt | nt | -7%
CC(=O)/C(=C/c1ccccc1)C(=O)Nc1ccccc1C | 0% | 45µM* | -8% | 10% | -1%
O=C(Cn1ncc2ccsc2c1=O)N1CCN(c2ccccc2)CC1 | nt | 4% | nt | nt | 15%
FC(F)(F)c1ccc(/C=N/N2CCN(Cc3ccccc3)CC2)cc1 | -25% | 8% | -2% | 20µM* | ?
C=CS(=O)(=O)c1sc(Cl)c(N2CCOCC2)c1[N+](=O)[O-] | -25% | 0.1µM* | 28µM* | -22% | ?
CCOc1ccc(CNS(=O)(=O)c2ccc3c(c2)CC(C)N3C(C)=O)cc1OC (stereo not given) | nt | 1% | nt | nt | 0%
Cc1ccc(SC(CC(=O)c2ccc(F)cc2)C(=O)O)cc1 (stereo not given) | ? | 0.5µM* | -25% | 3% | 2%
CC(=O)c1cccc(N2C(=O)CC(N3CCN(S(=O)(=O)c4ccccc4F)CC3)C2=O)c1 (stereo not given) | 3% | nt | -12% | 10% | nt
Cc1ccc(NC(=O)C2CCN(c3ncnc4sc(C)c(C)c34)CC2)cc1S(=O)(=O)N(C)C | 8% | 0% | 28µM* | -3% | ?
O=C(NCc1ccco1)C1CCN(c2nc3ccccc3n2Cc2ccccc2F)CC1 | 14% | 45µM* | 121% | -16% | -8%
COc1ccc([N+](=O)[O-])c(S(=O)(=O)c2ccccc2)n1 | ? | 0.1µM* | -28% | -11% | ?
CC(C)CC(=O)Nc1ccc(C(=O)CN2CCC(C)CC2)cc1 | -20% | 20µM* | -20% | 2% | -1%
Cc1ccc(CN2CCN(/N=C/c3ccc(C(F)(F)F)cc3)CC2)cc1 | -1% | -16% | -22% | -23% | ?
Cc1ccc(NC(=S)NC(=O)/C=C/c2ccco2)c(O)c1 | -18% | 18µM* | -52% | 28% | 8%
Cn1c2cc(B(O)O)sc2c2cnn(Cc3c(F)cccc3Cl)c(=O)c21 | nt | 2% | 5µM* | nt | 2.5µM*
COC(=O)N1C(=O)[C@@](CC(C)C)(c2ccccc2)N1C(=O)OC | nt | 3.5µM* | 17% | nt | -2%
COC(=O)c1nc(NC(=O)c2ccc(Br)cc2)n[nH]1 | 10% | ? | nt | -13% | -5%
COc1ccc(C(C)=O)cc1COC(=O)c1cccnc1SC | 3% | 3.2µM* | 3% | 8% | 8%
CCN(CC)c1ccc(N)cc1 | -28% | -20% | -6% | 11µM* | -3%
Cc1ccccc1C(=O)Nc1ccc(S(=O)(=O)N2CCC(c3nc4ccccc4s3)CC2)cc1 | nt | 2% | nt | nt | -5%
O=C1NC(=O)/C(=C/c2ccc(N3CCOCC3)o2)N1 | 0% | 11µM* | 2% | -6% | 0%
Cc1ccc(O)c(C2=Nc3ccccc3N=C(c3cccc(F)c3)C2)c1 | nt | -6% | nt | nt | -2%
